High-throughput results (PubChem)
esBAF inh: Bmi1 luciferase reporter increase in mESCs, primary screen, esBAF inhibitor project, mouse ES cells, Bmi1 luciferase knock-in, single point | reporter increase, % at 12.5 µM | 24 h; 100% = twice the neutral-well signal | actives 2% (n = 350,000); in the data active = activation above about 40%;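 note: 0% = median of the plate's neutral control wells and 100% = double that signal; a rise in the Bmi1 reporter signal indicates esBAF inhibition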
SMARCA2 act: SMARCA2 (BRM) function activators, primary screen, cell-based, luminescence, high throughput. MG213 cells, MMTV-luciferase reporter, dexamethasone, overnight. actives 1% (n = 370,000). AID 652017, 2013. activation, % at 9.1 µM; in the data active = activation above about 7.8%;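 note: 0% = vehicle wells and 100% = reference activator wells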
MITF act: activators of MITF-driven TRPM1 promoter reporter, primary screen, cell-based, SK-MEL-5, luciferase, single point; activation, % at 12.5 µM; SK-MEL-5 TRPM1-promoter luciferase, 24 h; % of positive control, neutral wells = 0; actives 0.75% (n = 300,000);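 active = mean activation of at least 80% with every replicate also reaching 80%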;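 note: 0% = neutral control wells and 100% = parthenolide positive control wells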
HSF1 inhib: HSF1 inhibitors in luciferase reporter cells, primary screen, cell-based, NIH3T3, luminescence | NIH3T3-HGL HSE-luciferase, MG132-induced, luminescence 8 h; hits give low values | activity change, negative = inhibition, % at 7.5 µM (by protocol) | actives 0.77% (n = 300,000) | AID 2098, 2009;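 active = more than half of replicate wells show activity change below -50%, luminescence cut by over half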;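 note: luciferase reports HSF-1 transcriptional activity via heat shock element; 0% = median of DMSO wells and -100% = zero luminescence signal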
HSF-1 act: HSF-1 activators, primary screen, NIH3T3-HGL cells, MG132 stress, luminescence, single point; AID 504408, 2011; actives 1.7% (n = 300,000); activation, % at 9 µM; NIH3T3-HGL HSF-1 luciferase reporter, 8 h; 100% = twice DMSO control signal;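 active = mean replicate activation of at least 50% with a set share of replicates each reaching 50%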;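 note: 0% = median of the neutral control wells and 100% = twice that signal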
Wnt bcat act: Wnt/beta-catenin pathway activators, primary screen, cell-based, plate reader, single point. actives 1.2% (n = 300,000). activation, % at 9.35 µM. AID 743398, 2014. Wnt/beta-catenin reporter cell assay, activator; in the data active = activation above about 30%, passing the limit was not always enough;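 note: 0% = neutral control wells and 100% = positive control wells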
Active calls of the source: *; x = no result shown. Only some compounds are listed: those with a hit (about 4.3% of all), similar ones and a draw of the others.

SMILES	esBAF inh	SMARCA2 act	MITF act	HSF1 inhib	HSF-1 act	Wnt bcat act
COc1cccc(OCc2cc(C(=O)N3CCN(c4ccccc4O)CC3)no2)c1	49*	2	97*	-1	-5	26
COc1ccc(-c2csc(Nc3ccccn3)n2)cc1OC	74*	4	x	22	48	17
NC(N)=NS(=O)(=O)c1ccc(NC(=S)NC(=O)c2ccc(Br)cc2)cc1	x	-1	9	86	114*	-1
C[C@@H]1CCCCO[C@@H](CN(C)C)[C@@H](C)CN([C@@H](C)CO)C(=O)c2cc(NS(=O)(=O)c3ccc(Cl)cc3)ccc2O1	-2	x	x	x	x	x
CO[C@H]1CN(C)C(=O)c2ccc(NC(=O)C3CC3)cc2OC[C@@H](C)N(C(=O)C2CCOCC2)C[C@H]1C	-1	x	x	x	x	x
CN=c1scc(-c2cccs2)n1/N=C/c1ccccc1O	x	-11	-86	-90*	-91	-12
Cc1cc(OCC(=O)NC(C)(C)C)ccc1Cl	62*	0	74	13	24	7
C[C@@H]1CN([C@@H](C)CO)C(=O)c2cccc(NS(=O)(=O)c3cn(C)cn3)c2O[C@@H]1CN(C)Cc1ccc(-c2ccccc2)cc1	1	x	x	x	x	x
CCCC(=O)Nc1cccc(-c2nc3ccccc3o2)c1	28	-2	39	5	14	x
Cc1cccc(NC(=O)Cn2c(/C=C/c3ccccc3)nc3ccccc32)c1	x	1	46	42	55*	29
OC(CNCc1ccccc1)c1ccccc1 (centres undefined)	4	-3	7	4	6	-3
Cc1ccccc1Nc1nc(N)nc(COC(=O)c2ccc(O)cc2)n1	x	3	14	1	5	2
C[C@H](CO)N1C[C@H](C)[C@H](CN(C)Cc2ccc(-c3ccccc3)cc2)Oc2c(NC(=O)Nc3ccc(C(F)(F)F)cc3)cccc2C1=O	-3	x	x	x	x	x
C(=N\N1CCN(Cc2cccc3ccccc23)CC1)/c1cccnc1	x	-3	-4	16	62*	0
CC(=O)c1c(N2CCN(c3ccccc3)CC2)nc(=S)n(-c2ccccc2)c1C	8	-3	-3	0	4	x
CC(C)C#Cc1cnc2c(c1)C(=O)N([C@@H](C)CO)C[C@H](C)[C@H](CN(C)C(=O)CCN1CCCCC1)O2	-2	x	x	x	x	x
CC(C)c1onc(C(=O)NCCc2ccccc2)c1[N+](=O)[O-]	x	3	24	11	61*	15
O=C(Nc1nc2ccccc2s1)c1ccccc1[N+](=O)[O-]	50*	3	x	19	21	9
[O-][n+]1ccccc1SC/C=C/c1ccccc1	x	3	13	22	53*	x
Cc1oc(-c2ccc(-c3ccccc3)cc2)nc1CN(CCO)C(C)C	60*	0	36	-26	-37	12
Cc1cccc(NC(=O)c2ccoc2C)n1	45*	2	33	5	5	x
CCOc1ccccc1CN1CCNC(=O)C1CC(=O)NCc1nccn1CC (centres undefined)	-5	-3	7	20	67*	3
CCCCn1c(NC(=O)c2ccco2)c(S(=O)(=O)c2ccc(C)cc2)c2nc3ccccc3nc21	x	1	7	58	137*	7
COc1cc(/C=C2\CC/C(=C\c3cc(OC)c(OC)c(OC)c3)C2=O)cc(OC)c1OC	x	0	-18	12	28	x
Cc1ccccc1Cn1nnc(-c2ccc3c(c2)OCO3)n1	51*	2	70	27	41	x
CCOC(=O)Nc1ccc2c(c1)C(=NNC(N)=S)c1ccccc1-2	-35	3	4	x	x	0
O=C(/C=C(\Nc1cccc(Cl)c1F)c1ccccc1)c1ccccc1	x	1	x	x	x	47*
Nc1ncnc(Nc2ccc(F)cc2)n1	x	0	12	3	-4	2
COc1ccc(NC(=O)Nc2ccc3c(c2)C(=O)N([C@@H](C)CO)C[C@H](C)[C@@H](CN(C)S(C)(=O)=O)O3)cc1	1	x	x	x	x	x
